Screens (PubChem BioAssay)
Rows were chosen to be rich in hits. Some 12% of all compounds tested hit in one or more screens of this group.
USP30 inh: inhibitors of human USP30 deubiquitinase; Q70CQ3; purified USP30, Ub-rhodamine cleavage fluorescence; inhibition, % at 25 µM; 47,000 compounds, 5.3% hits; AID 1645860
USP17 inh: human USP17-like deubiquitinase inhibition. A8MUK1. purified USP17, Ub-rhodamine cleavage fluorescence, 3 h. inhibition, % at 50 µM. 47,000 compounds, 6.5% hits
Target sequence (A8MUK1 whole entry, looked up): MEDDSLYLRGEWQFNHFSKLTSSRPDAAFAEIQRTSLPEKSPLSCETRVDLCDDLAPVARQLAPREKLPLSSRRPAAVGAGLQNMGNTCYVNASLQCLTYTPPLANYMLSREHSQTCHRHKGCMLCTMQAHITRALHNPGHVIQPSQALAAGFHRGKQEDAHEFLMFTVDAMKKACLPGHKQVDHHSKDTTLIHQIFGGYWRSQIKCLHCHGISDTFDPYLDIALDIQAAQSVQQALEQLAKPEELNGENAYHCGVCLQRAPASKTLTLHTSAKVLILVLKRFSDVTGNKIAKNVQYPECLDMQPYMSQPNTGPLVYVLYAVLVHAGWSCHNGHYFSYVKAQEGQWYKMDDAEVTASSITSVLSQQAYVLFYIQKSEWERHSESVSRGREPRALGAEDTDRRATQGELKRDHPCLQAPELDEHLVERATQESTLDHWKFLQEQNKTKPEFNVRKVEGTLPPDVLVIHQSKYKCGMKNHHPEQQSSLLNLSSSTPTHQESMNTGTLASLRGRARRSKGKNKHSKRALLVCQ
OTUD3 inh: blocks human OTUD3 ubiquitin-rhodamine cleavage; Q5T2D3; purified OTUD3, Ub-rhodamine fluorescence, 2 h; inhibition, % at 25 µM; 47,000 compounds, 0.7% hits; AID 1645858
USP28 inh: inhibitors of human USP28 deubiquitinase; Q96RU2; purified USP28, Ub-rhodamine cleavage fluorescence, 30 min; inhibition, % at 25 µM; 47,000 compounds, 3% hits; AID 1645857
Numbers stand for hits; . = inactive; / = no result shown. Cut-off read from the data, not from the text of the source: active = inhibition above about 30%; inactive = the rest.

SMILES	USP30 inh	USP17 inh	OTUD3 inh	USP28 inh
O=C(CC1CCCCC1)N1CCCC(c2nn(CCOc3ccccc3)c3nccnc23)C1 (stereo unspecified)	35	.	.	.
CSc1ccc(CNC(=O)CC2CCN(S(=O)(=O)c3ccc(C)cc3)CC2)cc1	50	.	.	30
Cc1nc(-c2ccccc2)sc1C(=O)Nc1ccc2cc[nH]c2c1	.	.	.	.
COc1ccc(CCN2CC(C(=O)Nc3ccc4c(c3)OCO4)CC2=O)cc1OC (stereo unspecified)	.	.	.	.
COC(=O)c1c(C(=O)OC)c(-c2ccccc2)n(C)c1-c1ccccc1	.	.	.	.
COc1cc2ncn(CC(=O)Nc3ccc(Br)cc3F)c(=O)c2cc1OC	.	.	.	.
Cc1cccc(NC(=O)CCN2C(=O)c3cccnc3Sc3ccccc32)c1C	.	/	.	.
COc1cc(C(=O)Nc2ccc3nccnc3c2)cc(OC)c1OC	.	.	.	34
COc1ccc(Nc2nc3c(S(=O)(=O)c4ccc(C)cc4)nnn3c3ccsc23)c(OC)c1	67	.	.	.
Cc1ccc(CSc2nnc(CNC(=O)c3ccc(F)cc3)n2-c2ccccc2)cc1	.	.	.	.
O=C(NCc1cccnc1)c1ccc(Cn2cnc3ccccc3c2=O)o1	.	.	.	.
COc1ccc(CNC(=O)[C@H](C)NC(=O)[C@@H]2Cc3c([nH]c4ccccc34)C3c4ccccc4C(=O)N32)cc1 (stereo partly specified)	.	.	.	.
Cc1ncc(-c2ccccn2)c(-c2ccc(CNC(=O)Cc3sc(C)nc3C)cc2)n1	.	.	.	.
Cc1nc2cc(N3CC(C(=O)Nc4ccc(F)cc4C)CC3=O)ccc2o1 (stereo unspecified)	75.7	62.8	.	.
COc1ccc2cc3c(nc2c1)OC(=O)N(Cc1ccccc1)C3	39	.	.	.
CCOC(=O)C1CCN(C(=O)CCC(=O)Nc2ccc(Oc3ccccc3)cc2)CC1	34	.	.	.
CC(=O)N1CCOc2cc(S(=O)(=O)N3CCCC3c3cc(C(C)C)on3)ccc21 (stereo unspecified)	.	.	.	40
Cc1ccc2oc(=O)c(S(=O)(=O)N3CCCCC3)cc2c1	.	61	.	.
O=C(NCc1ccc2c(c1)OCO2)c1cccc(N2CCCS2(=O)=O)c1	.	.	.	.
O=C(NCc1ccncc1)C1CCN(c2cncnc2N2CCCCC2)CC1	.	.	.	52
COc1ccccc1-c1noc(-c2nnn(Cc3nc(-c4ccc(C)cc4)oc3C)c2C)n1	31.7	.	.	.
CN(C)c1ccc(C(=O)OCC(=O)c2ccc3c(c2)OCCO3)cc1	.	.	.	.
COc1ccc(-c2csc3nc(C)nc(NCC4CCCO4)c23)cc1OC (stereo unspecified)	.	.	.	.
CN(C)S(=O)(=O)N1CCCC(c2cc(-c3ccccc3)n[nH]2)C1 (stereo unspecified)	.	.	.	.
Cn1c(SCC(=O)Nc2ccc3c(c2)OCCO3)nnc1C(F)(F)F	.	.	.	.
SMILES	USP30 inh	USP17 inh	OTUD3 inh	USP28 inh
O=C(Nc1cc(C(F)(F)F)cc(C(F)(F)F)c1)c1ccc(-c2ccccn2)s1	41.0	.	.	.
CCC(=O)Nc1nc2cc(NC(=O)Nc3cccc(C)c3)ccc2s1	38	.	.	.
CC(C)NC(=O)N1CCC(c2nnc3ccc(C(=O)N4CCN(C)CC4)cn23)C1 (stereo unspecified)	.	.	.	.
c1ccc(CNc2ccc(-c3ccccc3)nn2)cc1	45.1	.	.	37.0
O=C(Cn1c(=O)n(CC(=O)NC2CCCC2)c(=O)c2ccccc21)Nc1ccc(F)cc1	70	67	41	42
Cc1ccc(C(=O)N2CCN(C3CCN(Cc4cc5ccccc5o4)CC3)C(=O)C2)cc1	.	.	.	.
O=C1Nc2ccccc2C(=O)C1C(c1ccc(Cl)cc1)C1C(=O)Nc2ccccc2C1=O (stereo unspecified)	41	88	.	40
COc1cccc(C(=O)Nc2nc(-c3nnn(-c4ccc(C)c(F)c4)c3C)ns2)c1	95	61	.	64
CC(=O)c1cccc(NC(=O)c2ccc(-c3csc(C)n3)cc2)c1	.	53	.	.
CCc1cc(C(F)(F)F)n2nc(C3CCN(C(=O)c4ccccc4F)C3)cc2n1 (stereo unspecified)	.	.	.	.
CN(Cc1cccc2ncccc12)C(=O)CCCOc1ccc2c(c1)OCO2	.	.	.	.
O=c1c2ccccc2oc2nc(-c3cccs3)n(-c3ccccc3)c(=O)c12	33	57	.	.
COCCCn1c(C(=O)Nc2cccc(OC)c2)cc2c(=O)n3cccc(C)c3nc21	.	.	.	.
CC(C)c1cc(NCc2ccco2)n2nc(-c3cccnc3)nc2n1	37	31	.	.
COc1ccc(S(=O)(=O)c2nnn3c2nc(Nc2ccccc2)c2ccccc23)cc1	.	.	.	.
COc1ccccc1CCNC(=O)c1cc(C2CC2)nc2c1cnn2C(C)C	.	.	.	.
